Measured values from PubChem BioAssay (Tox21).
Results filed as inconclusive are left out. Where a call stands in place of a potency, no number is given. The source made the active and inactive calls. Calls follow the shape of the dose curve; as a rule, active = well fitted activation curve with a large enough effect in the repeat runs; inconclusive = weak or mixed curves; inactive = no such curve, though single readings can be large or run the other way.

Molecular target: Nuclear receptor subfamily 1 group I member 2 (Homo sapiens) (UniProt O75469)
Test: Human pregnane X receptor (PXR) small molecule agonists, qHTS assay (AID 1346982); also: nearly all actives have a fitted effect of over 35% in size
Conditions: PXR-Luc HepG2, CYP3A4 luciferase reporter, 24 h; series mostly up to 92.4 µM
Method in brief: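 Luminescence (ONE-Glo, 30 min RT) after 24 hr compound exposure of PXR-Luc HepG2 cells; cells rested 5 hr post-plating in 5% charcoal-stripped FBS medium.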
Potency is read from the fitted curve at half-maximal effect.

Sequence of Nuclear receptor subfamily 1 group I member 2 (Homo sapiens) (O75469 whole entry, looked up): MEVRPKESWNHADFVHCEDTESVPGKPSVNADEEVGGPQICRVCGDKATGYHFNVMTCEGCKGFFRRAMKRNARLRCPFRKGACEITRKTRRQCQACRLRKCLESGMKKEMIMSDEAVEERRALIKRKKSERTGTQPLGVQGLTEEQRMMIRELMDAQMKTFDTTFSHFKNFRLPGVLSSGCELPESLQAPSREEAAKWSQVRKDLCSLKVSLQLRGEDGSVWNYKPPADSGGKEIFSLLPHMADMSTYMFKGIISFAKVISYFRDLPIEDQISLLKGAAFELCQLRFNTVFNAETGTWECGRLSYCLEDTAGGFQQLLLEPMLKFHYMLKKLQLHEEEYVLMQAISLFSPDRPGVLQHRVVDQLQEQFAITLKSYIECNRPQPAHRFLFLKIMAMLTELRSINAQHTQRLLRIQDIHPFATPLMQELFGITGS

Q: How did the Potency turn out when OCC1CC2CC1C1CCC(CO)C21 (stereo not given) was run?
A: Its Potency is “inactive”.

Q: For CC(=O)/C(C)=C/C1C(C)=CCCC1(C)C (stereo not given), which Potency is on record?
A: Its Potency is “inactive”.

Q: How did the Potency turn out when O=[N+]([O-])c1cc[n+]([O-])cc1 was run?
A: Its Potency is “inactive”.

Q: CC(=O)N(CC(=O)N(C)C)c1ccccc1 was tested. Which Potency did it give?
A: Its Potency is “inactive”.

Q: COC(=O)C(C)=O was tested. Which Potency did it give?
A: Its Potency is “inactive”.

Q: With Nc1ccc(C(=O)N2CC3CC(CN(Cc4ccccc4)C3)C2)cc1 as the molecule, how does the Potency read?
A: Its Potency is “inactive”.

Q: With CC(=O)O[C@@H]1C(=O)O[C@@H]2[C@H]1OC(=O)[C@@H]2OC(C)=O as the molecule, how does the Potency read?
A: Its Potency is “inactive”.

Q: CC(C)NCC(O)COc1ccc(CC(N)=O)cc1 (stereo not given) was tested. Which Potency did it give?
A: Its Potency is “inactive”.

Q: CC(C)(C)C(=O)OCOP(=O)(COCCn1cnc2c(N)ncnc21)OCOC(=O)C(C)(C)C was tested. Which Potency did it give?
A: Its Potency is 11900 nM (active).

Q: For Cc1c(Cn2ccnc2)c2ccccc2n1CCC(=O)O, which Potency is on record?
A: The Potency was “inactive”.

Q: How did the Potency turn out when CCC(C)N(C)C(=O)c1cc2ccccc2c(-c2ccccc2Cl)n1 (stereo not given) was run?
A: The Potency was 498 nM (active).

Q: With CCCCOc1ccc(CC(=O)NO)cc1 as the molecule, how does the Potency read?
A: Its Potency is “inactive”.

Q: C=CC(=O)OCC(C)OCC(C)OCC(C)OC(=O)C=C (stereo not given) was tested. Which Potency did it give?
A: Its Potency is “inactive”.

Q: For O=c1[nH]cnc2ccccc12, which Potency is on record?
A: Its Potency is 398 nM (active).

Q: How did the Potency turn out when c1ccc(OCc2ccc(CCCN3CCOCC3)cc2)cc1 was run?
A: The Potency was 2370 nM (active).

Q: Which Potency does the source give for Oc1ccc(C(O)CNCCCCCCNCC(O)c2ccc(O)c(O)c2)cc1O (stereo not given) here?
A: The Potency was “inactive”.

Q: How did the Potency turn out when CC[C@@H]1C[C@H](N(Cc2cc(C(F)(F)F)cc(C(F)(F)F)c2)C(C)=O)c2cc(C(F)(F)F)ccc2N1C(=O)OC(C)C was run?
A: Its Potency is 770 nM (active).

Q: How did the Potency turn out when CN(C(=O)CCCOc1ccc2[nH]c(=O)ccc2c1)C1CCCCC1 was run?
A: The Potency was 15000 nM (active).

Q: CC(CN)CCCN (stereo not given) was tested. Which Potency did it give?
A: The Potency was 24300 nM (active).

Q: Which Potency does the source give for C[C@H](CCC(=O)O)[C@H]1CC[C@H]2[C@@H]3[C@H](O)C[C@@H]4C[C@H](O)CC[C@]4(C)[C@H]3CC[C@]12C here?
A: The Potency was “inactive”.
